In PubChem BioAssay AID624416 (The Scripps Research Institute Molecular Screening Center, 2012):
Among all 360,000 compounds or so, about 1,500 (0.42%) were called active. This excerpt belongs to a sample that is enriched for actives. Values without a mark were called inactive. Cut-off read from the data, not from the text of the source: active = inhibition above about 8.5%; inactive = the rest.

The compounds below were run on HIV-1 gp120 / PG9 antibody interaction (assay: small molecules engaging PG9 antibody – biochemical, TR-FRET, primary screen (AID 624416)). Details: TR-FRET gp120-PG9 antibody binding; at 6.7 µM; active compounds read high.
In the case of `CN1CCc2nc(SC(C(=O)O)c3ccccc3)c(C#N)c(-c3cccs3)c2C1` (centres undefined), the inhibition is reported as 1.9%. With `CCc1ccc(NC(=O)CSc2nnc(-c3cnccn3)n2Cc2ccco2)cc1` the inhibition was 14.2% (active). In the case of `Cc1nc(-c2ccccc2)sc1-c1nnc(C2CC2)o1`, the inhibition is reported as -1.07%. Work on `Cc1nc2nc(SCC(=O)Nc3cccc(F)c3)[nH]c2cc1Br` yielded an inhibition of -0.51%. For `COC(=O)c1c(-c2ccc(OC)cc2)c2c(c3c4cc(OC)ccc4n(S(=O)(=O)c4ccc(F)cc4)c13)C(=O)N(C)C2`, the inhibition was 1.03%. In the case of `CC(C)CNc1cccc2c1S(=O)(=O)N[C@H](CC(C)C)CO2`, the inhibition is reported as -0.01%. In the case of `Cc1ccc(-c2cc(C(=O)NCc3cn(C)nc3C)c3cc(Br)ccc3n2)cc1`, the inhibition is reported as 11.4% (active). Work on `CCOc1ccc2nc(N3CCCN(C(=O)Nc4ccccc4C)CC3)c(C#N)cc2c1` yielded an inhibition of 1.36%. Compound `FC(F)(F)c1nc(-c2ccccc2)ncc1-c1nnnn1-c1ccccc1` has an inhibition of -0.69%. With `CCOC(=O)C1CSCCS(=O)(=O)N1Cc1ccc(Cl)cc1` (centres undefined) the inhibition was -1.82%. `COc1cccc(CNC(=O)[C@H]2CCCN2C(=O)[C@H]2CCCN2C(=O)C2CCCCC2)c1` showed an inhibition of 1.65%. `COC(=O)C1=C(C)N(Cc2cccc(C(F)(F)F)c2)C(=NCc2cccc(C(F)(F)F)c2)NC1c1ccccc1C(F)(F)F` (centres undefined) gave an inhibition of -0.87%. In the case of `O=C(CCC1CCCC1)N=C1SC2CS(=O)(=O)CC2N1Cc1ccccc1` (centres undefined), the inhibition is reported as 0.63%. For `COc1cccc(-n2c(SCC(=O)NC3CCCCC3)nc3n[nH]c(C)c3c2=N)c1`, the inhibition was 0.99%. `Cc1cc(Br)ccc1NC(=O)c1cnc(N2CCN(c3ccccn3)CC2)c2ccccc12` gave an inhibition of -0.94%. With `CCn1c(SCC(=O)Nc2cc(C)ccc2C)nnc1-c1cnccn1` the inhibition was 1.97%. Compound `O=C(N[C@H](Cc1ccccc1)C(=O)N1CCCN(Cc2cccs2)CC1)[C@H]1O[C@@H](n2ccc(=O)[nH]c2=O)[C@H](O)[C@@H]1O` has an inhibition of -1.49%. `O=C1C(=O)N(CCN2CCOCC2)C(c2ccccn2)/C1=C(/O)c1ccc(Cl)cc1` (centres undefined) was tested, and the inhibition was 0.67%. `O=S1(=O)c2c(cccc2N2CCCCC2)O[C@H](COCc2ccccc2)CN1C1CC1` showed an inhibition of -1.69%. For `Cc1cc(N2CCN(C(=O)OC(C)(C)C)C[C@H]2C)ccc1N1CCN(Cc2ccccc2)[C@H](C)C1`, the inhibition was -1.9%. `NS(=O)(=O)c1ccc2nc(NC(=O)CS(=O)(=O)c3ccc(F)cc3)sc2c1` gave an inhibition of -0.8%. `COC(=O)C1=C(C)N(Cc2ccc(C(F)(F)F)cc2)C(=NCc2ccc(C(F)(F)F)cc2)NC1c1cccc(Cl)c1` (centres undefined) was tested, and the inhibition was -0.79%. In the case of `Cc1cc(Br)ccc1NC(=O)c1sc2ncn(CC(=O)N3CCN(c4ccccn4)CC3)c(=O)c2c1C`, the inhibition is reported as 11.3% (active). Work on `Cc1cc(NCCc2c[nH]c3ccccc23)ccc1Oc1cccnc1` yielded an inhibition of 0.39%. `O=C(COC(=O)c1cccc(Br)c1)Nc1cccc2c1C(=O)c1ccccc1C2=O` was tested, and the inhibition was 12% (active). For `CCCCCCCCN1C(=O)[C@@H](CC(=O)N2CCN(C(=O)OCC)CC2)C[C@@]2(C(=O)OC)C1=C[C@H](C1CCCC1)O[C@@H]2C`, the inhibition was -1.72%. With `Cc1ccccc1OCC(=O)Nc1nc(C)c(C(=O)N(C)C)s1` the inhibition was 0.64%. In the case of `COC(=O)C1=C(C)N(Cc2cccc(C(F)(F)F)c2)C(=NCc2ccccc2)NC1c1ccccc1C(F)(F)F` (centres undefined), the inhibition is reported as 0.63%. With `COc1ccc(CCNC(=O)CSc2nc(-c3ccc(OC)c(OC)c3)ccc2C#N)cc1` the inhibition was 16% (active). For `N#Cc1ccccc1Sc1ccccc1C(=O)OCC(=O)NC1CCCCC1`, the inhibition was 33% (active). For `CC[C@H](C)[C@H]1CNC(=O)C(=O)N1CC1CCN(CCc2ccc(OC)c(OC)c2)CC1`, the inhibition was -1.11%. In the case of `CCn1c(SCC(=O)Nc2cccc(F)c2)nnc1-c1cc2cc(Br)ccc2o1`, the inhibition is reported as 24.2% (active). With `S=c1[nH]c2ccccc2c2ccccc12` the inhibition was 41.9% (active). With `CC(=O)c1cc(C#N)c(SCC(=O)Nc2nccs2)nc1C` the inhibition was 15.3% (active). `COc1ccc(S(=O)(=O)Nc2ccc3c(c2)C(=O)N([C@H](C)CO)C[C@H](C)[C@@H](CN(C)C)OCCCC[C@H](C)O3)cc1` was tested, and the inhibition was -0.42%. `CC1CCN(C(=O)c2ncn3c2C(=O)N[C@@H](C)C3)CC1` showed an inhibition of -0.93%. With `COc1ccc(-c2csc(NC(=O)c3ccc(N4C(=O)CCC4=O)cc3)n2)cc1OC` the inhibition was 8.78% (active). `Cc1ccc2nc(-c3ccc(CN4CCC(n5cc(-c6ccccc6)[nH]c5=O)CC4)cc3)c(-c3ccccc3)nc2c1` showed an inhibition of -0.32%. `O=C(C(=O)N1CCC(CNC(=O)c2cccnc2Cl)CC1)c1cccs1` gave an inhibition of -0.43%. With `COC(=O)C1=C(C)N(Cc2ccccc2C(F)(F)F)C(=NCc2ccc(OC)cc2)NC1c1cccc(C(F)(F)F)c1` (centres undefined) the inhibition was 24.9% (active). With `Cc1c(C)n2c(SCC(=O)N3CCCC3)nnc2[nH]c1=O` the inhibition was -1.7%. With `COCc1[nH]nc2c1C(c1ccccc1)N(c1ccccc1)C2=O` (centres undefined) the inhibition was 0.32%. `COc1ccc(Cl)cc1NC(=O)CN1CCN(C(=O)N2CCOCC2)CC1` was tested, and the inhibition was 1.73%. For `COCCNC(=O)c1cc2c(Br)ccc(Br)c2nc1N`, the inhibition was 9.73% (active). With `CCCC(=O)Nc1cc(OCC)c(NC(=O)NC2CCCCC2)cc1OCC` the inhibition was -1.64%. In the case of `Cc1noc(C)c1NC(=O)Nc1ccc2c(c1)C(=O)N([C@H](C)CO)C[C@H](C)[C@H](CN(C)Cc1ccncc1)OCCCC[C@@H](C)O2`, the inhibition is reported as 0.19%. Compound `COCc1cc(C)nc(SCC(=O)Nc2cccc(C)c2)c1C#N` has an inhibition of -0.32%. For `O=C(Nc1ccn(Cc2ccccc2F)n1)c1ccc(COc2ccc(Cl)cc2Cl)o1`, the inhibition was 1.3%. Work on `CC(C)CNc1cccc2c1S(=O)(=O)N[C@H](C)CO2` yielded an inhibition of -0.69%. For `COC(=O)[C@H](CC(C)C)NS(=O)(=O)c1c(F)cccc1F`, the inhibition was -2.8%. Compound `CC(=O)C1=C(C)N(Cc2ccc(Cl)cc2)C(=S)NC1c1ccc(F)cc1` (centres undefined) has an inhibition of -2.38%. In the case of `O=C(Nc1cccc(S(=O)(=O)Nc2ccc(Cl)cc2)c1)c1ccc2c(c1)OCCO2`, the inhibition is reported as 9.35% (active). For `COc1ccc(-n2nnnc2SCC(=O)NCc2cccs2)cc1`, the inhibition was 0.22%. Compound `O=C(C1=C(O)C(=O)N(Cc2ccccc2)C1c1cccnc1)c1ccco1` (centres undefined) has an inhibition of 7.52%. In the case of `COc1ccc(NC(=O)CC(NC(C)c2ccccc2)C(=O)O)cc1` (centres undefined), the inhibition is reported as -1.77%. In the case of `O=C(NCCOc1ccccc1)c1ccccc1F`, the inhibition is reported as -0.63%. For `CCCOc1ccc(C2C(C(=O)c3ccc(C)o3)=C(O)C(=O)N2CCCn2ccnc2)cc1` (centres undefined), the inhibition was 54.6% (active). With `Cc1c(-c2ccccc2)nc(N)c(C#N)c1-c1cccs1` the inhibition was 12.2% (active). `O=C(N=C1SC2CS(=O)(=O)CC2N1c1ccccc1)c1ccccc1` (centres undefined) was tested, and the inhibition was -0.55%. In the case of `Nc1ccc(-c2nnc(-c3ccc(-c4ccccc4)cc3)o2)cc1`, the inhibition is reported as 9.48% (active). `CC(C)[C@H]1COCCS(=O)(=O)N1Cc1ccccc1-c1cccc2c1sc1ccccc12` was tested, and the inhibition was -1.17%. `COc1ccc(C(=O)COC(=O)C(O)c2ccccc2)c(OC)c1` (centres undefined) was tested, and the inhibition was -2.12%. With `COCc1cc(N2CCN(C(=O)OC(C)(C)C)C[C@@H]2C)ccc1N1CCN(Cc2ccccc2)[C@H](C)C1` the inhibition was 0.37%. `Nc1ncnc2c1ncn2[C@@H]1O[C@H](C(=O)N[C@@H](CCc2ccccc2)C(=O)N2CCCN(Cc3cccs3)CC2)[C@@H](O)[C@H]1O` was tested, and the inhibition was 0.34%. With `C[C@H]1CN([C@@H](C)CO)C(=O)CCCn2nncc2CO[C@@H]1CN(C)C(=O)Nc1ccc(N2CCN(C)CC2)cc1` the inhibition was -0.47%. Compound `CSc1ncccc1C(=O)NCc1ccccc1Cl` has an inhibition of -1.41%. For `COc1cccc(-c2ccc(C#N)c(SCC(=O)NCCc3ccc(Cl)cc3)n2)c1`, the inhibition was 14.1% (active). `CCCCCCNC(=O)CSc1nccn1Cc1ccccc1` gave an inhibition of 0.53%. For `N#CC1=C(N)Oc2[nH]c(=S)[nH]c(=O)c2C12C(=O)Nc1ccccc12` (centres undefined), the inhibition was -2.89%. `CC(C)(C)n1nc(C2CC2)c(Br)c1NC(=O)c1ccccc1F` showed an inhibition of 0.97%. `CCOc1ccc(C2/C(=C(/O)c3ccc4c(c3)CC(C)O4)C(=O)C(=O)N2CCCn2ccnc2)cc1` (centres undefined) showed an inhibition of 1.05%. `COc1cccc(CC(=O)N2CCN(C(=O)C(=O)c3cccc(C(F)(F)F)c3)CC2)c1` was tested, and the inhibition was 0.18%. `COc1ccc2ccccc2c1CNc1nnnn1C` gave an inhibition of 0.54%. For `CSc1ccc(Oc2cccc3c2S(=O)(=O)N([C@H](C)c2ccccc2)C[C@@H](COCc2ccccc2)O3)cc1C`, the inhibition was -0.66%.
